Screening data from PubChem.
CYP2C9 activ – activators of human CYP2C9; AID 1024; P11712; actives 1.4% (n = 96,000); activation factor at 5 µM; recombinant CYP2C9, luciferin-H conversion, luminescence; active compounds read high; factor 1 = untreated enzyme, 0 = blocked;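 active means activation factor of 2 or more for CYP2C9 at a 5 µM dose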;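 further: 0 = sulfaphenazole-blocked wells and 1 = vehicle-only wells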
CYP2C9 inh – inhibitors of human CYP2C9; P11712; CYP2C9 Supersomes, luciferin-H conversion, luminescence; inhibition, % at 5 µM; actives 20% (n = 96,000);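 active means blocking of liver enzyme CYP2C9 beyond about 50% at 5 µM, limit read from the data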
CYP2C19 inh – human CYP2C19 inhibition | P33261 | CYP2C19 Supersomes, luciferin-H EGE luminescence, 30 min | inhibition, % at 5 µM | actives 21% (n = 96,000);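 active means CYP2C19 inhibition above a set limit at 5 µM in the primary screen, cut at about 50% in these data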;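 further: plate controls were negative control wells for no effect and 2.5 mM tranylcypromine positive control for full effect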
Target sequence (P33261 whole entry, looked up): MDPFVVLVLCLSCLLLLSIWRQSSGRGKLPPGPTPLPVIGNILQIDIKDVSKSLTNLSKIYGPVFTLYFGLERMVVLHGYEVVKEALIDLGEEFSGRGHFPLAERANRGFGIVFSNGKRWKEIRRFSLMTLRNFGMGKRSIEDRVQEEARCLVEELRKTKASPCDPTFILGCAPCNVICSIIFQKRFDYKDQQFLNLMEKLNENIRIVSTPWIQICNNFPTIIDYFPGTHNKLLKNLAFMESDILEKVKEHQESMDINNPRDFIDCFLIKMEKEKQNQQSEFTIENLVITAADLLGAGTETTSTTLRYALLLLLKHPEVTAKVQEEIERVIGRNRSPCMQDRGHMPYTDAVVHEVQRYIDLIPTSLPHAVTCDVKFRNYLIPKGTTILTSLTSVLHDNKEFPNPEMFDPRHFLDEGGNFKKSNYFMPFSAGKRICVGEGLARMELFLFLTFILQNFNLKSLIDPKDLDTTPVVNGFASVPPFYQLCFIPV
CYP2C19 activ – cytochrome P450 2C19 (human) activation | activation factor at 5 µM | AID 1025 | recombinant CYP2C19, luciferin-H EGE luminescence; active compounds read high; 0 = fully inhibited enzyme, 1 = untreated enzyme | 96,000 tested, under 10 active | P33261;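 active means activation factor of at least 2 at 5 µM in the primary screen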;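 further: 0 = wells with 2.5 mM tranylcypromine and 1 = vehicle-only wells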
An asterisk follows results filed as active. Rows were chosen to be rich in hits. Some 31% of all compounds tested hit in one or more screens of this group.

SMILES	CYP2C9 activ	CYP2C9 inh	CYP2C19 inh	CYP2C19 activ
COC(=O)C1(C(=O)OC)NOC2C(=O)N(c3ccccc3)C(=O)C21 (stereo not given)	1	0	1	1
COc1ccccc1CNC(=O)COC(=O)C1=COCCO1	0.9	5	61*	0.4
O=C(CN1C(=O)CSC1=O)Nc1ccc(N2CCOCC2)cc1	1.2	-17	-25	1.2
CCc1ccc(OCC(=O)NC(=S)Nc2ccc(S(=O)(=O)NC3CCCCC3)cc2)cc1	0.3	74*	6	0.9
COc1ccc(C(=O)N2CCN(C3CCC(c4ccccc4)CC3)CC2)cc1OC (stereo not given)	1.5	-52	28	0.7
Cc1ccc2c3c1C(=O)C(=O)N3C(C)(C)CC2C (stereo not given)	1	3	16	0.8
COc1ccc(S(=O)(=O)Nc2ccc(C)cc2)cc1OC	0.4	62*	97*	0
O=C(CSC1=NCCS1)Nc1ccc(S(=O)(=O)N2CCCCCC2)cc1	0.4	62*	39	0.6
Cc1onc(-c2ccccc2Cl)c1C(=O)Nc1ccc(F)c(F)c1	0.3	70*	90*	0.1
CCOc1ccc(CCNC(=O)CN(C)S(=O)(=O)c2cccc3nsnc23)cc1OCC	0.5	49	22	0.8
CC(=O)Oc1ccccc1C(=O)Oc1ccc(/C=N/n2cnnc2)cc1	0.1	95*	43	0.6
CC(C)(C)/C(O)=C(/C#N)c1nc2ccccc2[nH]1	0.4	64*	39	0.6
CC(=O)Nc1nc(CCC(C)C)cc2c1c(=O)oc1ccccc12	0.8	16	14	0.9
Cc1ccc2c(c1)N(CCC(=O)NCc1cccnc1)C(=O)CO2	0.8	20	44	0.6
Cc1nn(-c2ccccc2)c(C)c1/C=N/NC(=O)c1cc(-c2ccccc2)n[nH]1	0.1	86*	70*	0.3
CCC(CC)c1nnc(NC(=O)CCCN2C(=O)c3ccccc3C2=O)s1	0.3	72*	41	0.6
Cc1ccc(S(=O)(=O)NC(CC(=O)NCc2ccco2)c2ccco2)cc1 (stereo not given)	1.3	-31	48	0.5
CCOC(=O)C(=CNc1cc(C)nn1-c1ccc(C)cc1)C(=O)OCC	0.4	65*	48	0.5
COCCn1nnnc1CN(Cc1ccco1)Cc1cc2cc3c(cc2[nH]c1=O)OCO3	1	-4	10	0.9
C[N+]12CCCCC1C(COC(=O)c1ccc3c(c1)OCO3)CCC2 (stereo not given)	1.3	-29	7	0.9
CCOC(=O)C1C(=O)CC(C)(O)C(C(=O)OCC)C1c1ccco1 (stereo not given)	1	-2	30	0.7
COCCOC(=O)C1=C(C)NC(=O)NC1c1cn(-c2ccccc2)nc1-c1cccs1 (stereo not given)	0.3	70*	76*	0.2
O=C(Cn1nnc(-c2ccccc2)n1)Nc1ccc2c(c1)OCO2	0.9	12	-14	1.1
C=CCn1c(SCC(=O)Nc2c(C)n(C)n(-c3ccccc3)c2=O)nc2scc(-c3ccccc3)c2c1=O	0.2	83*	46	0.5
CCNC(=O)NCCc1c[nH]c2ccc(Cl)cc12	0.6	44	78*	0.2
SMILES	CYP2C9 activ	CYP2C9 inh	CYP2C19 inh	CYP2C19 activ
O=C(c1cccs1)N1CCn2c1nc1ccccc12	1.1	-12	4	1
CC(C)Oc1ccc(CNC(=O)Cn2c(=O)oc3ccccc32)cc1	1.1	-6	23	0.8
COc1ccccc1NC(=O)Cn1cc(C#N)c2ccccc21	0.7	34	36	0.6
COc1ccc(S(=O)(=O)Nc2ccc3c(c2)OCO3)cc1C(=O)O	0.9	11	11	0.9
Cc1c(NC(=O)c2ccc(N3CCCC3)c([N+](=O)[O-])c2)cccc1-c1nc2ccccc2s1	0.4	56*	18	0.8
c1ccc(CCc2nn3c(Cn4cnc5ccccc54)nnc3s2)cc1	0.9	6	18	0.8
NC(=O)COC(=O)CCCc1c[nH]c2ccccc12	1.2	-15	6	0.9
Clc1ccc(COc2ccccn2)c(Cl)c1	0.8	18	87*	0.1
CCn1cc(C(=O)C(F)(F)F)c2ccccc21	2.3*	-131	7	0.9
COC(=O)c1c[nH]n2c(=O)c(Cc3ccc(F)cc3Cl)c(C)nc12	0.3	71*	42	0.6
CCOC(=O)c1c(N)sn(-c2ccccc2C)c1=S	0.4	62*	28	0.7
CCOC(=O)c1ccc(N2C(=O)C3C(C2=O)C(C(=O)c2ccc(Cl)cc2)N2CCCC32)cc1 (stereo not given)	0.8	16	22	0.8
Cc1cc(C)nc(SCC(=O)N2CCC(C(N)=O)CC2)n1	1	-3	0	1
CCNc1nc(NCC)n2c(SCc3nc4ccccc4c(=O)[nH]3)nnc2n1	0.9	5	24	0.8
COc1cc(NS(=O)(=O)N2CCCC2)cc(OC)c1OC	1.2	-17	32	0.7
Cc1ccc(N=C2N=C(N)c3ccccc32)c(C)c1	0.4	58*	5	1
COc1ccc(C(=O)NCC23C=CC(O2)C2C(=O)N(Cc4ccccc4)C(=O)C23)cc1 (stereo not given)	0.7	34	62*	0.4
Cc1ccc2c(CN3CCN(Cc4ccc5c(c4)OCO5)CC3)cc(=O)oc2c1C	1.1	-7	14	0.9
O=C(N1CCOCC1)N1CCN(c2ccccc2)CC1	0.9	10	33	0.7
CCN(CC)S(=O)(=O)c1ccc(C(=O)N2CCN=C2SC)cc1	0.9	7	14	0.9
c1cncc(-c2noc(C34CC5CC(CC(C5)C3)C4)n2)c1	0.6	37	83*	0.2
COc1ccc(Cl)cc1C(=O)Nn1c(C)nc2ccccc2c1=O	0.5	52*	57*	0.4
Cc1ccc(-n2nnc3c(=O)n(CC(=O)N4CCC(C)CC4)cnc32)cc1	0.9	13	28	0.7
Cc1[nH]nc2c1C(c1ccsc1C)C(C#N)=C(N)O2 (stereo not given)	0.9	10	12	0.9
CCOC(=O)Cc1csc(NC(=O)CSc2nnc(-c3ccc(F)cc3)o2)n1	0.4	56*	16	0.8
SMILES	CYP2C9 activ	CYP2C9 inh	CYP2C19 inh	CYP2C19 activ
OCCc1ccc(-c2ccc(Cl)cc2)o1	0.5	45	47	0.5
Nc1scc2c(C(=O)N/N=C/c3ccc(Cl)cc3)nn(-c3ccccc3)c(=O)c12	0.5	54*	6	0.9
Cc1cccc(C(=O)N2c3ccccc3C(=O)OC2c2ccc3c(c2)OCO3)c1 (stereo not given)	0.4	58*	27	0.7
NNC(=O)c1cccc(COc2cccc(Br)c2)c1	0.3	68*	98*	0
OC(COCC1COc2ccccc2O1)CN1CCN(c2ccccn2)CC1 (stereo not given)	1.1	-14	19	0.8
COc1ccc(S(=O)(=O)c2c(N)n(Cc3ccco3)c3nc4ccccc4nc23)cc1	0.5	48	37	0.6
